# Counter-ions that a name gives are not always drawn. Among all 1,500 compounds or so, about 30 (2%) showed activity.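 The calls were made as follows: active = robust z-score below -2; a few such results were not called.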 Many of the other results were omitted from the sample, so actives are more common in it than they were.
# Test system: optoTopBP1 Flp-In 293 T-REx (HEK293) cells
# Assay: light-induced TopBP1 condensate (nuclear foci) count, plate-normalised robust z-score vs non-control wells; higher = more TopBP1 condensates (negative = condensation inhibitor), active = hit call of the paper
# Settings: 10 µM; incubation time 2 h
row,Compound,light-induced TopBP1 condensate (z-score)
1,CC(C)NCC(O)COc1cccc2[nH]c3ccccc3c12 (configuration not stated) [Carazolol],-1.07 (inactive)
2,O=c1oc2cc(O)ccc2s1 [Tioxolone],0.00597 (inactive)
3,Cc1onc(-c2ccccc2)c1-c1ccc(S(N)(=O)=O)cc1 [Valdecoxib],-1.03 (inactive)
4,N#Cc1cc(NC(=O)C(=O)O)c(Cl)c(NC(=O)C(=O)O)c1 [Lodoxamide],0.686 (inactive)
5,COC(=O)Nc1nc2cc([S+]([O-])c3ccccc3)ccc2[nH]1 (configuration not stated) [Oxfendazol],0.733 (inactive)
6,COc1cc(/C=C/C(=O)N2CCN(CC(=O)N3CCCC3)CC2)cc(OC)c1OC [Cinepazide maleate],-0.187 (inactive)
7,OCCN1CCN(CCCN2c3ccccc3C=Cc3ccccc32)CC1 [Opipramol dihydrochloride],-0.102 (inactive)
8,C[C@@H](O)[C@H]1C(=O)N2C(C(=O)O)=C(S[C@@H]3CN[C@H](CNS(N)(=O)=O)C3)[C@H](C)[C@H]12 [Doripenem monohydrate],1.08 (inactive)
9,CC[N+]1(CC)CCC(=C(c2ccccc2)c2ccccc2)C1C (configuration not stated) [Prifinium Bromide],1.11 (inactive)
10,CC(C(=O)O)c1cccc(Oc2ccccc2)c1 (stereo not drawn) [Fenoprofen calcium salt dihydrate],0.527 (inactive)
11,CC(C)=CCOc1ccc(/C=C/C(=O)c2ccc(OCC=C(C)C)cc2OCC(=O)O)cc1 [Sofalcone],0.373 (inactive)
12,CO/N=C(\C(=O)N[C@@H]1C(=O)N2C(C(=O)[O-])=C(C[n+]3ccn4ncccc43)CS[C@H]12)c1nsc(N)n1 [Cefozopran hydrochloride],0.96 (inactive)
13,N=C(N)NCCN1CCCCCCC1 [Guanethidine sulfate],-0.799 (inactive)
14,Cc1cc2nc3ccc(N(C)C)cc3[s+]c2cc1N [Tolonium chloride],-9.72 (active)
15,Nc1ncn(C2OC(CO)C(O)C2O)c(=O)n1 (stereo not drawn) [Azacytidine-5],0.0662 (inactive)
16,C[N+](C)(C)C[C@H](O)CC(=O)[O-] [Levocarnitine],0.0352 (inactive)
17,C[C@@H](CN1CC(=O)NC(=O)C1)N1CC(=O)NC(=O)C1 [Dexrazoxane hydrochloride],-0.035 (inactive)
18,C[C@@H]1C[C@H]2[C@@H]3C[C@H](F)C4=CC(=O)C=C[C@]4(C)[C@@]3(F)[C@@H](O)C[C@]2(C)[C@@]1(O)C(=O)COC(=O)C(C)(C)C [Flumethasone pivalate],-0.352 (inactive)
19,Nc1ccn([C@@H]2O[C@H](CO)[C@@H](O)[C@@H]2O)c(=O)n1 [Cytarabine],-1.9 (inactive)
20,Cc1ccc(C)c(OCCCC(C)(C)C(=O)O)c1 [Gemfibrozil],0.575 (inactive)
21,O=C(NCCO[N+](=O)[O-])c1cccnc1 [Nicorandil],0.468 (inactive)

row,Compound,light-induced TopBP1 condensate (z-score)
1,CCCCCOC(=O)Nc1nc(=O)n([C@@H]2O[C@H](C)[C@@H](O)[C@H]2O)cc1F [Capecitabine],0.43 (inactive)
2,CC[C@@]1(O)C(=O)OCc2c1cc1n(c2=O)Cc2cc3c(CN(C)C)c(O)ccc3nc2-1 [Topotecan],-2.31 (active)
3,CCC(C)n1ncn(-c2ccc(N3CCN(c4ccc(OCC5COC(Cn6cncn6)(c6ccc(Cl)cc6Cl)O5)cc4)CC3)cc2)c1=O (configuration not stated) [Itraconazole],-0.757 (inactive)
4,CC(C)CN(C[C@@H](O)[C@H](Cc1ccccc1)NC(=O)O[C@H]1CCOC1)S(=O)(=O)c1ccc(N)cc1 [Amprenavir],1.18 (inactive)
5,CCCC(=O)N1CCCN(c2nc(N)c3cc(OC)c(OC)cc3n2)CC1 [Bunazosin hydrochloride],0.537 (inactive)
6,COc1cc(NS(=O)(=O)c2ccc(N)cc2)nc(OC)n1 [Sulfadimethoxine],0.224 (inactive)
7,COc1ccccc1Oc1c(NS(=O)(=O)c2ccc(C(C)(C)C)cc2)nc(-c2ncccn2)nc1OCCO [Bosentan],0.343 (inactive)
8,CNCCCC1c2ccccc2C=Cc2ccccc21 [Protriptyline hydrochloride],-2.86 (active)
9,OCCOCCN1CCN(C2=Nc3ccccc3Sc3ccccc32)CC1 [Quetiapine hemifumarate],0.443 (inactive)
10,CC(=O)N[C@@H](CC(=O)N[C@@H](CCC(=O)O)C(=O)O)C(=O)O [Spaglumic acid],1.44 (inactive)
11,Clc1ccc(C(Cn2ccnc2)OCc2csc3c(Cl)cccc23)c(Cl)c1 (configuration not stated) [Sertaconazole nitrate],0.206 (inactive)
12,Nc1ccc2cc3ccc(N)cc3nc2c1 [Proflavine hemisulfate],-6.85 (active)
13,CCOCCn1c(N2CCCN(C)CC2)nc2ccccc21 [Emedastine],-0.971 (inactive)
14,C=C1c2c(Cl)ccc(O)c2C(=O)C2=C(O)[C@]3(O)C(=O)C(C(N)=O)=C(O)[C@@H](N(C)C)[C@@H]3[C@@H](O)[C@H]12.O=C(O)c1cc(S(=O)(=O)O)ccc1O [Meclocycline sulfosalicylate],0.506 (inactive)
15,CCN(CC)CCCC(C)Nc1c2ccc(Cl)cc2nc2ccc(OC)cc12 (configuration not stated) [Quinacrine dihydrochloride hydrate],-3.15 (active)
16,OC(CNCC(O)C1CCc2cc(F)ccc2O1)C1CCc2cc(F)ccc2O1 (configuration not stated) [Nebivolol hydrochloride],-0.227 (inactive)
17,Cn1cc(C(=O)[C@@H]2CCc3[nH]cnc3C2)c2ccccc21 [Ramosetron hydrochloride],-0.549 (inactive)
18,CC(=O)OCC(=O)[C@@]1(O)[C@H](C)C[C@H]2[C@@H]3CCC4=CC(=O)C=C[C@]4(C)[C@@]3(F)[C@@H](O)C[C@@]21C [Dexamethasone acetate],0.214 (inactive)
19,Cc1ccc(C(=O)c2cc(O)c(O)c([N+](=O)[O-])c2)cc1 [Tolcapone],-0.692 (inactive)
20,CCC1(c2ccccc2)NC(=O)N(C)C1=O (configuration not stated) [Mephenytoin],0.477 (inactive)
21,COC(=O)Nc1nc2cc(C(=O)c3ccc(F)cc3)ccc2[nH]1 [Flubendazol],-2.01 (active)

row,Compound,light-induced TopBP1 condensate (z-score)
1,Cc1cc(C(C)(C)CC(C)(C)C)ccc1OCCOCC[N+](C)(C)Cc1ccccc1 [Methyl benzethonium chloride],-0.593 (inactive)
2,CC[N+](C)(CC)CCC[n+]1c(-c2ccccc2)c2cc(N)ccc2c2ccc(N)cc21 [Propidium iodide],-3.58 (active)
3,CC(C)NC(=N)NC(=N)Nc1ccc(Cl)cc1 [Proguanil hydrochloride],-0.256 (inactive)
4,CC[C@H]1OC(=O)C[C@@H](O)[C@H](C)[C@@H](O[C@@H]2O[C@H](C)[C@@H](O[C@H]3C[C@@](C)(O)[C@@H](O)[C@H](C)O3)[C@H](N(C)C)[C@H]2O)[C@@H](CC=O)C[C@@H](C)C(=O)/C=C/C(C)=C/[C@@H]1CO[C@@H]1O[C@H](C)[C@@H](O)[C@@H](OC)[C@H]1OC [Tylosin],0.755 (inactive)
5,CC(C)(CO)[C@@H](O)C(=O)NCCCC(=O)O [Hopantenate calcium],0.00401 (inactive)
6,Nc1c2ccccc2nc2ccccc12 [Aminacrine],-2.02 (inactive)
7,OCC(CO)N[C@H]1C[C@](O)(CO)[C@@H](O)[C@H](O)[C@H]1O [Voglibose],1.28 (inactive)
8,COc1ccc(C(=O)c2ccc(C)cc2)c(O)c1 [Mexenone],0.105 (inactive)
9,COc1c(O[C@@H]2O[C@H](CO)[C@@H](O)[C@H](O)[C@H]2O)cc2c(c1OC)-c1ccc(SC)c(=O)cc1[C@@H](NC(C)=O)CC2 [Thiocolchicoside],-0.423 (inactive)
10,CC(=O)OC(C)OC(=O)C(C)c1ccc(-c2ccccc2)c(F)c1 (stereo not drawn) [Flurbiprofen axetil],-0.559 (inactive)
11,Cc1cc(/C=C/c2ccc3cc(N(C)C)ccc3[n+]2C)c(C)n1-c1ccccc1 [Pyrvinium pamoate],-4.74 (active)
12,CN(C)CCOC1=Cc2ccccc2Sc2ccc(Cl)cc21 [Zotepine],0.612 (inactive)
13,Cc1c(Cl)cccc1Nc1ncccc1C(=O)O [Clonixin Lysinate],0.77 (inactive)
14,Nc1ccn([C@H]2CC[C@@H](CO)O2)c(=O)n1 [Zalcitabine],0.161 (inactive)
15,CC(C)c1nc(CN(C)C(=O)N[C@H](C(=O)N[C@@H](Cc2ccccc2)C[C@H](O)[C@H](Cc2ccccc2)NC(=O)OCc2cncs2)C(C)C)cs1 [Ritonavir],-1.47 (inactive)
16,CC[C@@H]([C@H](C)O)n1ncn(-c2ccc(N3CCN(c4ccc(OC[C@@H]5CO[C@@](Cn6cncn6)(c6ccc(F)cc6F)C5)cc4)CC3)cc2)c1=O [Posaconazole],-2.52 (active)
17,CC(C)N1CCN(c2ccc(OCC3COC(Cn4cncn4)(c4ccc(Cl)cc4Cl)O3)cc2)CC1 (configuration not stated) [Terconazole],-0.114 (inactive)
18,CC/C=C(\C(=O)N[C@@H]1C(=O)N2C(C(=O)OCOC(=O)C(C)(C)C)=C(COC(N)=O)CS[C@H]12)c1csc(N)n1 [Cefcapene pivoxil hydrochloride],-0.782 (inactive)
19,CC(C(=O)O)c1ccc(C(=O)c2cccs2)cc1 (stereo not drawn) [Suprofen],-0.434 (inactive)
20,NC[C@H]1O[C@H](O[C@H]2[C@H](O)[C@@H](O[C@H]3O[C@H](CO)[C@@H](O)[C@H](N)[C@H]3O)[C@H](N)C[C@@H]2N)[C@H](N)C[C@@H]1O [Tobramycin],-0.114 (inactive)

# Reference: the supplement of paper PMC12582362
